Data published in PubChem BioAssay (NCATS).
“And” between values parts separate entries of the source, which are not always exact repeats. Equal entries are not always repeated. Inconclusive results are not listed. A call without a number means that no potency is given here. The source made the active and inactive calls. Calls come from the whole dose curve; as a rule, active = well fitted inhibition curve with a large enough effect; inconclusive = small, poorly fitted or top-dose-only effect; inactive = no such curve, though single readings can be large or run the other way.

Target: N-terminal Xaa-Pro-Lys N-methyltransferase 1 (Homo sapiens) (UniProt Q9BV86)
Assay: qHTS Assay for Inhibitors of N-terminal methyltransferase 1 (NTMT1): LOPAC validation of the NTMT1 SAHH-coupled ThioGlo3 Assay (AID 1347143);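 note: SAH from peptide methylation measured as thiol fluorescence via SAHH coupling and ThioGlo3; nearly all actives have a fitted effect of over 70% in size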
Settings: recombinant NTMT1, SAHH-coupled ThioGlo3 fluorescence; series mostly up to 114 µM
From the text: Assay Submitter (PI): Rong Huang Ph.D, Purdue University, West Lafayette, IN 47907 The N-terminal methytransferase 1 is the first methyltransferase that methylates protein alpha-N-amines and plays an important role in regulating cell mitosis, chromatin interactions and DNA repair. It is observed to be over-expressed in various cancer patient tissues like malignant melanoma and colorectal cancer tissues. Knockdown of NTMT1 in cancer cells causes cell mitotic defects and enhances sensitivity to DNA damaging chemotherapeutics. […] These critical cellular processes in which NTMT1 is implicated, coupled with emerging links to cellular dysfunction, strengthen the inference that NTMT1 is a compelling novel anticancer target. Progress have been made in understanding the molecular properties of NTMT1 and the biological consequences of protein alpha-N-terminal methylation, but there are no specific small molecule probes available for NTMT1 to fully characterize its MTase activity. To address this unmet need, a panel of assay is created and established to enable quantitative high-throughput screening (qHTS) for novel, potent, and selective small molecule NTMT1 inhibitors. Two orthogonal qHTS that use different reagents (ThioGlo vs. MTaseGlo) are developed for primary robotic screening against the NCATS chemical library of more than 400,000 small molecules. Identified inhibitors are reacquired, validated, and further characterized. […] A pilot screen against the LOPAC library of 1280 compounds is carried out to assess performance of the optimized qHTS in 1536-well plate format. Early Translation Branch (ETB) National Center for Advancing Translational Sciences (NCATS) National Institute of Health (NIH)
Materials: NTMT1 enzyme, substrate SPKRIA, control peptide RCC1-6 is provided by the Huang laboratory. ThioGlo3 Assay: In brief, 125nM NTMT1 enzyme was dispensed into a 1536-well assay plate with Aurora Discovery BioRAPTR Flying Reagent Dispenser (FRD, Beckton-Dickenson). Compounds (at various concentration) or 1uM RCC1-6 (SPKRIA) control were transferred to the assay plate using the Kalypsys 1536-pintool apparatus. After 1 min of room temperature incubation, 1uL of substrate (100uM SAM, 10uM SAHH, 15uM ThioGlo3) was added to the wells bringing the final assay volume to 4uL. Initial (background) fluorescence readout (EX: 340nm, EM: 450nm) was then detected using the PerkinElmer ViewLux microplate imager and a final fluorescence readout was taken after 30 min of room temperature incubation. The data was normalized to the background fluorescence.
Potency is the fitted concentration of half-maximal effect.

Sequence of N-terminal Xaa-Pro-Lys N-methyltransferase 1 (Homo sapiens) (Q9BV86 whole entry, looked up): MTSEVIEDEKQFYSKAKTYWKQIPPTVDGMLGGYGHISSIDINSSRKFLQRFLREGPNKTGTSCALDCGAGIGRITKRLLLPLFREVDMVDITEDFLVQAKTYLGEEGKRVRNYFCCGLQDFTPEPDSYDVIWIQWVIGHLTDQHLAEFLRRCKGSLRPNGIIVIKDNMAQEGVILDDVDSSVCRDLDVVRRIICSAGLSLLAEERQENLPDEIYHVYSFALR

SMILES | Potency
CN(C)CC[C@@H](c1ccc(Cl)cc1)c1ccccn1 | inactive
CCCn1cnc2c1c(=O)n(CCCCC(C)=O)c(=O)n2C | inactive
CC(CN1c2ccccc2Sc2ccccc21)N(C)C (stereo not given) | 50.1 µM (active)
CC(C)(C(=O)O)c1ccc(C(O)CCCN2CCC(C(O)(c3ccccc3)c3ccccc3)CC2)cc1 (stereo not given) | inactive
NC(=O)c1ncn([C@@H]2O[C@H](CO)[C@@H](O)[C@H]2O)n1 | inactive
CCN(CC)CCNC(=O)c1cc(Cl)c(N)cc1OC | inactive
COCCOC(=O)C1=C(C)NC(C)=C(C(=O)OC/C=C/c2ccccc2)C1c1cccc([N+](=O)[O-])c1 (stereo not given) | inactive
CC[C@H]1CN2CCc3cc(OC)c(OC)cc3[C@@H]2C[C@@H]1C[C@H]1NCCc2cc(OC)c(OC)cc21 | inactive
CCN(CC)C(C)CN1c2ccccc2Sc2ccccc21 (stereo not given) | 25.1 µM (active)
CC1=C(CC(=O)O)c2cc(F)ccc2/C1=C\c1ccc(S(C)(=O)=O)cc1 | inactive
CCCCN(CCCC)CC(O)c1cc(Cl)cc2c1-c1ccc(Cl)cc1/C2=C/c1ccc(Cl)cc1 (stereo not given) | inactive
Nc1cc(=O)[nH]c(N)n1 | inactive
CC(C)c1c(C(=O)Nc2ccccc2)c(-c2ccccc2)c(-c2ccc(F)cc2)n1CC[C@@H](O)C[C@@H](O)CC(=O)O | inactive
CNCC(O)c1ccc(O)c(O)c1 (stereo not given) | inactive
Cc1cc(N)c2ccccc2[n+]1CCCCCCCCCC[n+]1c(C)cc(N)c2ccccc21 | 39.8 µM (active)
CN(C)CCC=C1c2ccccc2CCc2ccccc21 | inactive
CC(C(O)c1ccc(O)cc1)N1CCC(Cc2ccccc2)CC1 (stereo not given) | inactive
Cc1c(O)cccc1C(=O)N[C@@H](CSc1ccccc1)[C@H](O)CN1C[C@H]2CCCC[C@H]2C[C@H]1C(=O)NC(C)(C)C | inactive
CNCCC(Oc1ccc(C(F)(F)F)cc1)c1ccccc1 (stereo not given) | inactive
OCc1cc(C(O)CNCCCCCCOCCCCc2ccccc2)ccc1O (stereo not given) | 56.2 µM (active)

SMILES | Potency
O=C1NC(=O)[C@@]2(CCOc3ccc(F)cc32)N1 | inactive
CC(=O)OCC(=O)[C@@]1(O)CC[C@H]2[C@@H]3CCC4=CC(=O)CC[C@]4(C)[C@H]3C(=O)C[C@@]21C | inactive
CC(C)C(=O)c1c(C(C)C)nn2ccccc12 | inactive
NC(N)=NCCC[C@H](N)C(=O)O | inactive
C[C@]12CC[C@@H]3c4ccc(O)cc4CC[C@H]3[C@@H]1CCC2=O | inactive
C[C@H](NC(CCc1ccccc1)C(=O)O)C(=O)N1CCC[C@H]1C(=O)O (stereo not given in full) | inactive
N=c1c[n+](N2CCOCC2)[n-]o1 | 44.7 µM (active) and 50.1 µM (active)
NC1[C@H]2CN(c3nc4c(cc3F)c(=O)c(C(=O)O)cn4-c3ccc(F)cc3F)C[C@@H]12 (stereo not given in full) | 50.1 µM (active)
COc1ccc(Cl)cc1C(=O)NCCc1ccc(S(=O)(=O)NC(=O)NC2CCCCC2)cc1 | inactive
CC(CN(C)C)CN1c2ccccc2CCc2ccccc21 (stereo not given) | inactive
C[C@](N)(Cc1ccc(O)cc1)C(=O)O | inactive
CCCCc1ncc(/C=C(\Cc2cccs2)C(=O)O)n1Cc1ccc(C(=O)O)cc1 | inactive
C[C@H]1O[C@@H](n2cc(F)c(=O)[nH]c2=O)[C@H](O)[C@@H]1O | inactive
CC[N+](CC)(CC)CCOc1ccc(/C=C/c2ccccc2)cc1 | 39.8 µM (active)
COC(=O)C1=C(C)NC(C)=C(C(=O)OC)C1c1ccccc1[N+](=O)[O-] | 12.6 µM (active)
C=Cc1c(C)c2cc3[nH]c(cc4nc(cc5nc(cc1[nH]2)C(C)=C5CCC(=O)O)C(CCC(=O)O)=C4C)c(C)c3C=C | 39.8 µM (active)
CN(C)CCOC(C)(c1ccccc1)c1ccccn1 (stereo not given) | inactive
CC(C)(C)c1onc(OCP(=O)(O)O)c1CC(N)C(=O)O (stereo not given) | inactive
CCN(CC)CCCC(C)Nc1c2ccc(Cl)cc2nc2ccc(OC)cc12 (stereo not given) | 39.8 µM (active)
CCN(CC)CCOC(=O)C1(C2CCCCC2)CCCCC1 | inactive
